In PubChem BioAssay (NCI):
This is part of a sample that, as a whole, favours compounds with a hit. Of some 83,000 tested, about 20% had one in any assay.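 Activity criterion: percent growth below 10, measured after cells in 96-well plates were exposed to a single compound concentration for 48 hours.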 Values without a mark were called inactive. Calls of active or inactive are those of the source.

Tested on: A498 renal
Experiment: NCI-60 one-dose screen, 48 h (100 = growth as untreated, 0 = no growth, -100 = all killed)
Settings: 10 µM unless noted

| Compound | growth |
| --- | --- |
| COc1ccc(C=Nc2c(C(=O)Nc3cccc(Cl)c3C)sc3nc(C)c(C(=O)/C=C/c4ccc(OC)cc4)cc23)cc1 | -4.79% (active) |
| CCOC(=O)CNC1=C(Cl)C(=O)N(Cc2ccc(Cl)cc2)C1=O | 90.3% |
| COc1ccc(/C=C(\C(=O)NCc2cccnc2)S(=O)(=O)c2ccccc2)cc1OC | 51% |
| COc1cc2c(c(OC)c1OC)CCC(c1cccc(C(=O)Nc3ccc(Br)cc3)c1)O2 (stereo not given) | -3.18% (active) |
| Nc1cc(-c2ccc(Cl)cc2)nn1-c1nnc(/C=C/c2ccco2)c(=O)[nH]1 | 33.8% |
| N#C/C(=C\c1ccc(-c2cccc(Cl)c2)o1)C(=O)Nc1ncc(Cc2ccc(Cl)cc2)s1 | 74.1% |
| CCOC(=O)c1c(C)nc2c(c1N)C(=O)C(=O)N2Cc1ccc(OC)cc1 | 90.4% |
| c1csc(-c2cn3nc(-c4c[nH]c5ccccc45)sc3n2)c1 | 20.8% |
| FC(F)(F)c1[nH]ncc1-c1nc2ccc3[nH]ncc3c2c2c1CCCC2 | -60.5% (active) |
| COc1cc(-c2nccc3[nH]c(-c4cccc5[nH]ccc45)nc23)cc(OC)c1OC | -6.89% (active) |
| COc1ccc2[nH]cc(-c3nonc3-c3c[nH]c4ccc(Br)cc34)c2c1 | 51.4% |
| CC(=O)c1c(Nc2cccc(F)c2)[nH]c2c(Cl)cc(Cl)c(Cl)c2c1=O | -41.6% (active) |
| CCOC(=O)NC(=S)n1oc(=O)c2ccccc21 | 103% |
| O=S(Nc1ccccc1)c1ccc(Cl)cc1 (stereo not given) | 95.8% |
| Nc1c(Br)cc2c(c1Br)Cc1cc([N+](=O)[O-])ccc1-2 | 114% |
| CCCN(CCSSCCNc1nc(N(C)O)nc(N(C)O)n1)c1nc(N(C)O)nc(N(C)O)n1 | 64.4% |
| COC(=O)c1sccc1-c1cc(O)c(C(=O)Nc2ccccc2)s1 | 115% |
| N#Cc1c(-c2ccc(Cl)cc2)nc(NN=Cc2ccc[nH]2)nc1N1CCOCC1 | 31.7% |
| Clc1ccc(-c2nc(C(Cl)Cl)nc3cc(-c4ccccc4)nn23)cc1 | -15.8% (active) |
| C/C(=N\Nc1ccccc1)c1ccc(NC2=CC(=O)c3ccccc3C2=O)cc1 | 110% |

| Compound | growth |
| --- | --- |
| COc1ccc(/C=C(/C(=O)N2CCNCC2)c2cc(OC)c(OC)c(OC)c2)cc1O | 59% |
| CCN(CC)CCCC(Cc1ccccc1)Nc1c2ccc(Cl)cc2nc2ccc(OC)cc12 (stereo not given) | 46.8% |
| Fc1ccc2[nH]cc(-c3nc(-c4c[nH]c5c(Cl)nccc45)cs3)c2c1 | 14% |
| Fc1ccc(/C=C/[C@@H]2C[C@@H](F)CCO2)cc1 | 109% |
| Cc1ccccc1N1CCN(C(=S)c2ccccc2)CC1 | 101% |
| N#Cc1ccc(/C=C/c2cn(-c3ccccc3)nc2-c2cccc([N+](=O)[O-])c2)cc1 | 97% |
| Cc1[nH]c(C(=O)Nc2ccccc2OC2CCN(CCN3CCOCC3)CC2)c(Cl)c1Cl | 71.6% |
| COc1ccc(C(O)c2cc3c(N)c(C(=O)Nc4cccc5ccccc45)sc3nc2C)cc1 (stereo not given) | -13.1% (active) |
| Cc1ccc(C(=O)c2ccc(CC(=O)N/N=C/c3cccc(O)c3O)n2C)cc1 | 93.3% |
| CCC(C)(C)c1ccc(Nc2ccc(Nc3ccc(C(C)(C)CC)cc3)cc2)cc1 | 121% |
| O=C(Nc1ccc(Nc2ccncc2)cc1)c1ccc(Nc2ccnc3ccc([N+](=O)[O-])cc23)cc1 | 130% |
| CCCCNC(=O)c1ccc2c(c1)nc(-c1ccccc1)n2C1CCCCC1 | 101% |
| Cc1ccc(NC(=O)c2cc3ccccc3cc2O)c(C)c1 | 68.4% |
| CCOC(=O)C(CCN(C)C)c1ccccc1 (stereo not given) | 107% |
| CC(O)Cc1c[nH]c(=O)[nH]c1=O (stereo not given) | 87.8% |
| COCCn1cc(-c2nc(-c3c[nH]c4ncccc34)cs2)c2ccccc21 | 44.7% |
| CC1SC(c2ccccc2O)N(NC(=O)CCC(=O)c2nc3ncccc3[nH]2)C1=O (stereo not given) | 90.6% |
| COC12C=C/C(=C(/C(=O)OCCSc3ccnn3C)C(=O)CCCCCCCCC3(OC)C=C/C(=C(/C(=O)OCCSc4ccnn4C)C(=O)CCCCCCCC1)O3)O2 | -53.5% (active) |
| COC1C(O)CC(OC2CC(OC3CC(O[C@@H]4C(=O)c5c(cc6cc(OC7CC(OC8CC(O)C(O)C(C)O8)C(O)C(C)O7)c(C)c(O)c6c5O)CC4[C@H](OC)[C@@H](O)C(C)=O)OC(C)C3O)OC(C)C2O)OC1C (stereo not given in full) | -78.8% (active) |
| CNC(=O)c1cc(Oc2ccc3c(c2)sc2nc(-c4ccc(NC(=O)[C@@H](NC(=O)OC)C(C)C)cc4)cn23)ccn1 | 68.5% |
